NR3A LBD binder: modulators (binders) of human NR3A ligand-binding domain; NR3A LBD differential scanning fluorimetry, Tm shift; 0% = protein alone, 100% = glycine-bound protein; Tm shift relative to glycine control, % at 25 µM; 340,000 tested, 2.5% active; AID 1259313;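 active means melting temperature shift of at least 10% of the positive control shift, at one fixed dose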
ADAM10 inh: inhibitors of human ADAM10; 370,000 tested, 0.62% active; AID 720582; O14672; inhibition, % at 7 µM; recombinant ADAM10, EDANS/DABCYL FRET peptide cleavage, 3 h;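 active means inhibition above a per-campaign cutoff equal to the mean of compounds falling between control-based bounds plus 3 SD, cut at about 20% in these data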
FAS-TE inh: FAS thioesterase (human) inhibition | P49327 | recombinant FAS-TE, OMFH fluorogenic substrate, fluorescence endpoint | inhibition, % at 15 µM | 360,000 tested, 0.67% active;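 active means compounds whose normalised, plate-corrected inhibition of enzyme fluorescence in the single-dose primary screen is 50% or more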
aDG glyco up: alpha-DG glycosylation activation | Pro5-aDG cells, alpha-DG glycosylation AlphaScreen (IIH6); 0% Pro5, 100% B10-LARGE cell signal | activation, % at 10 µM | 360,000 tested, 0.22% active;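 active means activation of at least 8% versus controls, or a plate z-score of at least 8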;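 further: Pro5 are CHO cells carrying HIG-tagged alpha-DG that lacks glycosylation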
ADAM17 inh: inhibits human ADAM17; 370,000 tested, 0.83% active; inhibition, % at 6.95 µM; recombinant ADAM17, EDANS/DABCYL FRET peptide cleavage;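 active means inhibition above the mean of compounds lying between control limits plus 3 SD, set per campaign, cut at about 8.5% in these data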
Of the large screens only hits and unclear results are named; the others gave an inactive call. Shown are actives, neighbours in structure and some others; about 4% of the full set was active somewhere.

CCOC(=O)CC(N)c1cccc([N+](=O)[O-])c1 (configuration not stated)	none
CCCc1nc2sc3ccccc3c(=O)c2c(=O)n1Cc1ccc(OC)cc1	NR3A LBD binder 14.6
Cc1ccc(NC(=O)c2nc[nH]c2C(=O)NC2CCN(C(=O)OC(C)(C)C)CC2)cc1	NR3A LBD binder 23.4
CN(C)Cc1cc(OCc2ccccc2)cc(CN(C)C)c1O	none (no result: NR3A LBD binder)
CC1CCCC(C)N1C(=O)COC(=O)C1CCN(S(=O)(=O)c2c(Cl)cccc2Cl)CC1 (configuration not stated)	none
O=C(CCNC(=O)c1ccc([N+](=O)[O-])cc1)NC1CCCc2ccccc21 (configuration not stated)	none
CC1Cc2cc(S(=O)(=O)N3CCC(C(=O)N(C)Cc4ccccc4)CC3)ccc2N1C(=O)C1CC1 (configuration not stated)	none
O=C(Nc1cccc([N+](=O)[O-])c1)c1cccc(C(=O)Nc2cccc([N+](=O)[O-])c2)c1	none
Cc1c(C(=O)Nc2ccc(OCc3ccccc3)cc2)cccc1[N+](=O)[O-]	none
COc1ccccc1CN1C[C@@H]2C[C@@H](c3ccc4nsnc4c3)N3CCC[C@@]23C1=O	none
COc1ccc(C(=O)N/N=C/c2ccc(OC)c(COc3ccc(F)cc3F)c2)cc1	NR3A LBD binder 15.5
COc1ccc(CCNc2nc(C)nc3c2oc2ccccc23)cc1OC	none
Cc1cc(NS(=O)(=O)c2c(C)c(C)cc(C)c2C)no1	none
Cn1c2c(c(=O)n(C)c1=O)C(c1cc3c(cc1Br)OCO3)CC(=O)N2 (configuration not stated)	none
CCCCN1C(=O)c2ccc(C(=O)Nc3cccnc3)cc2C1=O	none
CC(C)CCn1cnc2c1c(=O)[nH]c(=O)n2Cc1ccccc1	none
Cc1cc(N/N=C/c2ccc(O)c(C)c2O)nc(-c2ccccc2O)n1	NR3A LBD binder 32.0
Cc1ccc(NC(=O)COC(=O)C2CCN(c3ccc(C(F)(F)F)cn3)CC2)cc1C	NR3A LBD binder 12
CCOC(=O)c1cnc2ccc(OCC)cc2c1NCc1ccccc1OC	NR3A LBD binder 20
COc1ccc(CNC(=S)Nc2cccc(C)c2)cc1	none
COc1ccc(OC)c(S(=O)(=O)Nc2ccc(O)c3ccccc23)c1	aDG glyco up 3.2
Nc1ccc2c(c1)C(=O)c1cc(Cl)c(Cl)cc1-2	NR3A LBD binder 41
Fc1ccc(Nc2nc(NCc3ccco3)c3ccccc3n2)cc1	NR3A LBD binder 10
CNC(=S)Nc1ccc(-c2nc3ccc(C)cc3s2)cc1	NR3A LBD binder 28
Cc1ccc(/C=C2/Sc3ccccc3N(CC(=O)NCC3CCCO3)C2=O)cc1 (configuration not stated)	none (no result: ADAM10 inh, ADAM17 inh)
COc1cc(OC)c(C(=O)NNC(=O)CN(C)S(=O)(=O)c2ccc(Cl)cc2)cc1OC	NR3A LBD binder 35
COc1ccc(NC(=O)Nc2ccc(F)c(F)c2)c(OC)c1	NR3A LBD binder 22
N#CCC(=O)Nc1ccc(C(=O)OC(C(=O)Nc2ccc([N+](=O)[O-])cc2Br)c2ccccc2)cc1 (configuration not stated)	NR3A LBD binder 12
CC(=O)Nc1ccc(C(=O)N/N=C/c2ccc(F)cc2)cc1	none
CCCC(=O)Nc1ccc(-c2csc(N/N=C\c3ccncc3)n2)cc1	NR3A LBD binder 17.7
CCOc1ccc(NC(=O)CCCN2C(=S)NC(C)(C)CC2C)cc1 (configuration not stated)	NR3A LBD binder 11.9
Cc1ccc(S(=O)(=O)N(C)CC(=O)Nc2ccc(C)cn2)cc1	none
COc1ccc(/C=N/NC(=O)c2ccncc2)c(OC)c1	NR3A LBD binder 20
O=C1C2C3c4ccccc4C(c4ccccc43)[C@@H]2C(=O)N1c1nc(-c2ccccc2)cs1 (some centres not stated)	FAS-TE inh 52
O=C(COC(=O)CC1CCCCC1)Nc1c(Cl)cccc1Cl	none
Cc1ccc(NC(=O)CN2C(=O)CCS(=O)(=O)c3ccccc32)cc1Cl	NR3A LBD binder 15.1
CC(=O)C1=CCC(c2ccc(Cl)c(Cl)c2)N(S(=O)(=O)c2ccc(C)cc2)C1 (configuration not stated)	none (no result: NR3A LBD binder)
N#Cc1cccc(N=c2ssnc2Cl)c1	NR3A LBD binder 26.9 (no result: FAS-TE inh, aDG glyco up)
O=[N+]([O-])c1ccc(C(O)CNC(=S)Nc2ccccc2)cc1 (configuration not stated)	NR3A LBD binder 12.5
O=C(/C=C/c1cccc([N+](=O)[O-])c1)Nc1cccc(NC(=O)c2cccs2)c1	NR3A LBD binder 11
CC(C)(C)OC(=O)COc1cc(O)c2c(=O)cc(-c3ccccc3)oc2c1	none
O=c1c2ccccc2nc(N/N=C/c2c(O)ccc3ccccc23)n1O	NR3A LBD binder 12
COc1ccc(Cl)cc1C(=O)O/N=C(\N)c1ccc(Cl)cc1	NR3A LBD binder 20
CC(=O)c1ccc(Nc2nc(N3CCOCC3)nc(N3CCOCC3)n2)cc1	none
Cn1ncc(Br)c1C(=O)Nc1ccc(Cl)cn1	NR3A LBD binder 13.1
Cc1ccc(C2(C)NC(=O)N(CC(=O)N3CCN(S(=O)(=O)c4cccc(F)c4)CC3)C2=O)cc1 (configuration not stated)	none
CN1CCN(c2ccc(NC(=O)c3ccc(Br)o3)cc2)CC1	none
CCOC(=O)c1c(C)[nH]c(C)c1S(=O)(=O)N(C)CC(=O)NCc1ccc(C)cc1	none
O=C(Cc1ccc(S(=O)(=O)N2CCCCC2)cc1)NCc1ccc(Cl)cc1	none
Cn1nccc1C(=O)Nn1cnnc1	none
Cc1oc(CC(C)C)cc1C(=O)Nc1cccc2ccccc12	NR3A LBD binder 25
OC(c1ccc(F)cc1)c1nc(/C=C/c2ccccc2)cs1 (configuration not stated)	none (no result: NR3A LBD binder)
CN(c1ccccc1)S(=O)(=O)c1ccc(NC(=O)CC(=O)c2ccccc2)cc1	NR3A LBD binder 16
COc1ccc(C=NNc2ccc([N+](=O)[O-])cc2S(=O)(=O)Nc2ccccc2C(=O)O)cc1OC	NR3A LBD binder 31
Cc1ccc(C(=O)N/N=C/c2ccc(OC(=O)c3ccccc3Cl)cc2)cn1	NR3A LBD binder 12.5
Clc1ccc2c(c1)c1ccccc1n2CN1CCOCC1	none
COc1cccc(NC(=O)c2cccc(C(=O)Nc3cccc(OC)c3)c2)c1	none
CC(=O)c1ccc(NC(=O)Nc2ccccc2)cc1	NR3A LBD binder 27.3
C[C@@H]1CC=C[C@H]2[C@H]1C(=O)N(Cc1ccccc1)[C@H]2c1ccc(-c2ccc(F)cc2)cc1F	none
Cc1ccc(C(=O)NC(=S)Nc2ccc(NC(=O)c3cccs3)cc2)cc1[N+](=O)[O-]	NR3A LBD binder 31
Cc1cccc(-c2cccc3c4c([nH]c23)[C@@H]2C[C@H](N(C)C(=O)c3cccc(Cl)c3)[C@H]([C@H](C)O)CN2CC4)c1	none (no result: NR3A LBD binder, FAS-TE inh, aDG glyco up)
Cc1cc(Cl)ccc1OCC(=O)OCC(=O)NCCNC(=O)COC(=O)COc1ccc(Cl)cc1C	NR3A LBD binder 12
Cc1ccc(C(=O)N(C)CC(=O)Nc2ccc(Cl)c(C(F)(F)F)c2)cc1S(=O)(=O)N1CCCCC1	none
COc1cc(/C=C2\SC(=S)N(CCCCC(=O)O)C2=O)ccc1OS(=O)(=O)c1ccc(C)cc1	NR3A LBD binder 31, aDG glyco up 6.9
